Where a name gives a salt, the structure may show the parent alone.
Each molecule was assayed on FB (assay: Euclidean distance of Cell Painting phenotypic profile (signed KS, 77 features) to DMSO centroid (dimensionless distance); 5 or 10 uM (library dependent); higher = stronger phenotypic change vs DMSO (phenoactivity)). Conditions: 48 h.
Procedure, shortened: (§1)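 Stained cells were imaged confocally at 20X with 9 fields per well, after 48 h of exposure to library compounds at 10 or 5 uM (set by library; 0.1% DMSO final). The cells were five cancer lines and a healthy fibroblast line. From the images, Harmony extracted 77 features, each expressed as a signed Kolmogorov-Smirnov statistic relative to same-plate vehicle wells. Phenoactivity is measured as Euclidean distance to the median vehicle profile, using plate-position-corrected, correlation-weighted profiles averaged across replicates at the top dose.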

| SMILES | Euclidean distance |
| --- | --- |
| CCCCC(C)(O)C/C=C/[C@H]1[C@H](O)CC(=O)[C@@H]1CCCCCCC(=O)OC (mixture of isomers) [Misoprostol] | 1.07 |
| NCC(=O)CCC(=O)O [5-Aminolevulinic acid HCl] | 1.12 |
| Cc1cccc(-c2[nH]ncc2-c2ccc3ncccc3n2)n1 | 1.15 |
| CCOC(=O)[C@H](CCc1ccccc1)N[C@@H](C)C(=O)N1Cc2ccccc2C[C@H]1C(=O)O [Quinapril HCl] | 1.09 |
| CS(=O)(=O)CCNCc1ccc(-c2ccc3ncnc(Nc4ccc(OCc5cccc(F)c5)c(Cl)c4)c3c2)o1 [Lapatinib ditosylate monohydrate] | 2.59 |
| CS(=O)(=O)CCNCc1ccc(-c2ccc3ncnc(Nc4ccc(OCc5cccc(F)c5)c(Cl)c4)c3c2)o1 [Lapatinib] | 2.22 |
| Clc1ccc(COC(Cn2ccnc2)c2ccc(Cl)cc2Cl)cc1 (stereo unspecified) [Econazole] | 1.02 |
| COc1ccc(-c2cc(=O)c3c(O)cc(O[C@@H]4O[C@H](CO[C@@H]5O[C@@H](C)[C@H](O)[C@@H](O)[C@H]5O)[C@@H](O)[C@H](O)[C@H]4O)cc3o2)cc1O [Diosmin] | 0.778 |
| COc1cnc(-n2cnc(C)n2)c2[nH]cc(C(=O)C(=O)N3CCN(C(=O)c4ccccc4)CC3)c12 | 0.569 |
| O=C(NNc1ccccc1)c1ccncc1 | 1.28 |
| CCCc1nc2c(C)cc(-c3nc4ccccc4n3C)cc2n1Cc1ccc(-c2ccccc2C(=O)O)cc1 [Telmisartan] | 1.03 |
| CC/C(=C(\c1ccc(O)cc1)c1ccc(OCCN(C)C)cc1)c1ccccc1 [4-Hydroxytamoxifen] | 2.61 |
| CC(=O)OCC1=C(C(=O)O)N2C(=O)[C@@H](NC(=O)CSC(=NC(C)C)NC(C)C)[C@H]2SC1 [Cefathiamidine] | 0.888 |
| CNCCc1ccccn1 [Betahistine mesylate] | 0.999 |
| CC(C)N(C[C@H]1O[C@@H](n2cnc3c(N)ncnc32)[C@H](O)[C@@H]1O)[C@H]1C[C@@H](CCc2nc3cc(C(C)(C)C)ccc3[nH]2)C1 | 1.28 |
| COc1ccc(OC)c(C(O)CNC(=O)CN)c1 (stereo unspecified) [Midodrine] | 0.683 |
| Cc1ccccc1-c1cc(N2CCN(C)CC2)ncc1N(C)C(=O)C(C)(C)c1cc(C(F)(F)F)cc(C(F)(F)F)c1 [Netupitant] | 0.999 |
| COc1nc(C)cnc1NS(=O)(=O)c1cccnc1-c1ccc(-c2nnco2)cc1 [Zibotentan (ZD4054)] | 0.844 |
| CC(CN1c2ccccc2Sc2ccccc21)N(C)C (stereo unspecified) [Promethazine HCl] | 1.72 |
| Clc1ccc2c(c1)C(N1CCNCC1)=Nc1ccccc1O2 [Amoxapine] | 1.06 |
| CCCc1nn(C)c2c(=O)[nH]c(-c3cc(S(=O)(=O)N4CCN(C)CC4)ccc3OCC)nc12 [Sildenafil] | 1.08 |
| CCN(CC)CCOCCOC(=O)C1(c2ccccc2)CCCC1 [Pentoxyverine Citrate] | 0.588 |
| C=CC(=O)Nc1cccc(Oc2nc(Nc3ccc(N4CCN(C)CC4)cc3)nc3ccsc23)c1 | 3.64 |
| CC(=O)/N=c1/sc(S(N)(=O)=O)nn1C [Methazolamide] | 0.885 |
| Nc1nc(NC2CC2)c2ncn([C@H]3C=C[C@@H](CO)C3)c2n1 [Abacavir sulfate] | 1.19 |
| CN(C)C1CCN(C(=O)c2ccc(NC(=O)Nc3ccc(-c4nc(N5CCOCC5)nc(N5CCOCC5)n4)cc3)cc2)CC1 | 4.95 |

These molecules were tested on HEPG2 in the same assay as above. Conditions: 48 h.
Procedure, shortened: as §1

| SMILES | Euclidean distance |
| --- | --- |
| CC(C)CC(=O)Nc1n[nH]c2c1CN(C(=O)C1CCN(C)CC1)C2(C)C | 2.82 |
| COc1ccc(CNCc2cccc3ccccc23)cc1 | 0.933 |
| CCN(CC)CCCC(C)Nc1ccnc2cc(Cl)ccc12 (stereo unspecified) [Chloroquine Phosphate] | 3.32 |
| COc1ccc(-c2oc3c(CC=C(C)C)c(O[C@@H]4O[C@H](CO)[C@@H](O)[C@H](O)[C@H]4O)cc(O)c3c(=O)c2O[C@@H]2O[C@@H](C)[C@H](O)[C@@H](O)[C@H]2O)cc1 [Icariin] | 0.96 |
| COc1cc(C(=O)NC2CCCNC2)cc(OC)c1OC (stereo unspecified) [Troxipide] | 1.83 |
| CO[C@H]1CC[C@H](N2C(=O)CNc3ncc(-c4ccc(C(C)(C)O)nc4)nc32)CC1 | 2.34 |
| O=C(O)c1cc(-c2ccc(F)cc2F)ccc1O [Diflunisal] | 0.706 |
| Cc1ccc(-n2sc(=O)n(Cc3ccc(F)cc3)c2=O)cc1 | 0.924 |
| COc1cc2ncnc(Nc3cccc(Cl)c3F)c2cc1OC(=O)N1CCN(C)C[C@H]1C | 0.691 |
| COc1ccc(CNC(=O)Nc2ncc([N+](=O)[O-])s2)cc1 | 1.02 |
| CC1Oc2cc(cnc2N)-c2c(nn(C)c2C#N)CN(C)C(=O)c2ccc(F)cc21 (stereo unspecified) | 2.11 |
| CC(C)C[C@H](NC(=O)[C@H](Cc1ccccc1)NC(=O)c1cnccn1)B(O)O [Bortezomib] | 4.55 |
| CN(C)CCOC(c1ccccc1)c1ccccc1.Cn1c(=O)c2[nH]c(Cl)nc2n(C)c1=O [Dimenhydrinate] | 0.581 |
| O=C(Nc1ccc(S(=O)(=O)Nc2ccccc2Cl)c(Cl)c1)c1ccccn1 | 0.744 |
| CCCCC(C)(O)C/C=C/[C@H]1[C@H](O)CC(=O)[C@@H]1CCCCCCC(=O)OC (mixture of isomers) [Misoprostol] | 0.553 |
| NCC(=O)CCC(=O)O [5-Aminolevulinic acid HCl] | 1.61 |
| Cc1cccc(-c2[nH]ncc2-c2ccc3ncccc3n2)n1 | 0.71 |
| CCOC(=O)[C@H](CCc1ccccc1)N[C@@H](C)C(=O)N1Cc2ccccc2C[C@H]1C(=O)O [Quinapril HCl] | 0.483 |
| CS(=O)(=O)CCNCc1ccc(-c2ccc3ncnc(Nc4ccc(OCc5cccc(F)c5)c(Cl)c4)c3c2)o1 [Lapatinib ditosylate monohydrate] | 3.3 |
| CS(=O)(=O)CCNCc1ccc(-c2ccc3ncnc(Nc4ccc(OCc5cccc(F)c5)c(Cl)c4)c3c2)o1 [Lapatinib] | 3.72 |

| SMILES | Euclidean distance |
| --- | --- |
| Clc1ccc(COC(Cn2ccnc2)c2ccc(Cl)cc2Cl)cc1 (stereo unspecified) [Econazole] | 1.09 |
| COc1ccc(-c2cc(=O)c3c(O)cc(O[C@@H]4O[C@H](CO[C@@H]5O[C@@H](C)[C@H](O)[C@@H](O)[C@H]5O)[C@@H](O)[C@H](O)[C@H]4O)cc3o2)cc1O [Diosmin] | 0.671 |
| COc1cnc(-n2cnc(C)n2)c2[nH]cc(C(=O)C(=O)N3CCN(C(=O)c4ccccc4)CC3)c12 | 1.32 |
| O=C(NNc1ccccc1)c1ccncc1 | 1.46 |
| CCCc1nc2c(C)cc(-c3nc4ccccc4n3C)cc2n1Cc1ccc(-c2ccccc2C(=O)O)cc1 [Telmisartan] | 1.95 |
| CC/C(=C(\c1ccc(O)cc1)c1ccc(OCCN(C)C)cc1)c1ccccc1 [4-Hydroxytamoxifen] | 4.31 |
| CC(=O)OCC1=C(C(=O)O)N2C(=O)[C@@H](NC(=O)CSC(=NC(C)C)NC(C)C)[C@H]2SC1 [Cefathiamidine] | 0.62 |
| CNCCc1ccccn1 [Betahistine mesylate] | 0.422 |
| CC(C)N(C[C@H]1O[C@@H](n2cnc3c(N)ncnc32)[C@H](O)[C@@H]1O)[C@H]1C[C@@H](CCc2nc3cc(C(C)(C)C)ccc3[nH]2)C1 | 0.884 |
| COc1ccc(OC)c(C(O)CNC(=O)CN)c1 (stereo unspecified) [Midodrine] | 0.342 |
| Cc1ccccc1-c1cc(N2CCN(C)CC2)ncc1N(C)C(=O)C(C)(C)c1cc(C(F)(F)F)cc(C(F)(F)F)c1 [Netupitant] | 1.23 |
| COc1nc(C)cnc1NS(=O)(=O)c1cccnc1-c1ccc(-c2nnco2)cc1 [Zibotentan (ZD4054)] | 1.11 |
| CC(CN1c2ccccc2Sc2ccccc21)N(C)C (stereo unspecified) [Promethazine HCl] | 0.856 |
| Clc1ccc2c(c1)C(N1CCNCC1)=Nc1ccccc1O2 [Amoxapine] | 0.744 |
| CCCc1nn(C)c2c(=O)[nH]c(-c3cc(S(=O)(=O)N4CCN(C)CC4)ccc3OCC)nc12 [Sildenafil] | 0.767 |
| CCN(CC)CCOCCOC(=O)C1(c2ccccc2)CCCC1 [Pentoxyverine Citrate] | 0.353 |
| C=CC(=O)Nc1cccc(Oc2nc(Nc3ccc(N4CCN(C)CC4)cc3)nc3ccsc23)c1 | 3.85 |
| CC(=O)/N=c1/sc(S(N)(=O)=O)nn1C [Methazolamide] | 0.858 |
| Nc1nc(NC2CC2)c2ncn([C@H]3C=C[C@@H](CO)C3)c2n1 [Abacavir sulfate] | 0.688 |
| CN(C)C1CCN(C(=O)c2ccc(NC(=O)Nc3ccc(-c4nc(N5CCOCC5)nc(N5CCOCC5)n4)cc3)cc2)CC1 | 2.04 |

Source: the supplement of paper PMC10127200
